Activity calls are given as the source filed them. The calls were made as follows: active = hit-call score of the fitted dose curve at least 0.9, where 1 is the maximum; inactive = score below 0.9.

Common to all, as to conditions: mRNA level, 48 h; actives raise or lower the signal
Read-out in assay [1]: Cyclin Dependent Kinase Inhibitor 1A (CDKN1A), CDKN1A (gene 1026)
The assay can be described thus: LTEA_HepaRG_CDKN1A: Life Technologies and Expression Analysis (LTEA) Assay for Cyclin Dependent Kinase Inhibitor 1A (CDKN1A) using HepaRG (AID 2283450). Summed up: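 HepaRG, 48 h dosing, 8-pt half-log series from 100 uM top, 0.5% DMSO vehicle, duplicates. Readout: TaqMan qRT-PCR of CDKN1A transcript, housekeeping-normalized (ACTB, GAPDH, POLR2A). Up/down curve fit relative to DMSO.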

Read-out in assay [2]: Cyclin D1 (CCND1), CCND1 (gene 595)
The assay is described as follows: LTEA_HepaRG_CCND1: Life Technologies and Expression Analysis (LTEA) Assay for Cyclin D1 (CCND1) using HepaRG (AID 2283451).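 As to AC50: differentiated human HepaRG liver cells in serum-free induction medium; TaqMan qRT-PCR transcript level normalised to ACTB GAPDH and POLR2A housekeeping genes.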 Put shortly:
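qRT-PCR (Fluidigm 96.96 array) read-out of transcript level, housekeeping-normalized (ACTB/GAPDH/POLR2A). HepaRG cells, 48 h chemical exposure, 8-point half-log series from 100 uM, 0.5% DMSO vehicle; gain or loss relative to DMSO baseline.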

Read-out in assay [3]: catalase (CAT), CAT (gene 847)
The assay can be described thus: LTEA_HepaRG_CAT: Life Technologies and Expression Analysis (LTEA) Assay for catalase (CAT) using HepaRG (AID 2283452). Put shortly: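 Expression of CAT was quantified by TaqMan qRT-PCR with ACTB/GAPDH/POLR2A normalization after 48 h chemical exposure of HepaRG. Eight-point half-log series, top 100 uM, in 0.5% DMSO; gain or loss fitted against vehicle.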

Read-out in assay [4]: flavin-containing dimethylaniline monooxygenases 3 (FMO3), FMO3 (gene 2328)
The assay can be described thus: LTEA_HepaRG_FMO3: Life Technologies and Expression Analysis (LTEA) Assay for flavin-containing dimethylaniline monooxygenases 3 (FMO3) using HepaRG (AID 2283453).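 As to AC50: differentiated human HepaRG liver cells in serum-free induction medium.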 Put shortly:
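FMO3 transcript quantified by TaqMan qRT-PCR against three housekeeping genes after 48 h chemical exposure of HepaRG cells. Eight-point half-log series, top 100 uM, 0.5% DMSO vehicle; phenobarbital 1mM induction control; up- or down-regulation fitted.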

Read-out in assay [5]: Cytochrome P450 (CYP1A1), CYP1A1 (gene 1543)
The assay is described as follows: LTEA_HepaRG_CYP1A1: Life Technologies and Expression Analysis (LTEA) Assay for Cytochrome P450 (CYP1A1) using HepaRG (AID 2283454). Summed up: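 qRT-PCR read-out: CYP1A1 transcript normalized to three housekeeping genes, fitted bidirectionally against 0.5% DMSO vehicle baseline. Human HepaRG cells, 48 h chemical exposure, 8-point half-log series topping at 100 uM.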

Read-out in assay [6]: CFLAR gene, CFLAR (gene 8837)
The assay can be described thus: LTEA_HepaRG_CFLAR: Life Technologies and Expression Analysis (LTEA) Assay for CFLAR gene using HepaRG (AID 2283455). Summed up:
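Transcript level by qRT-PCR (normalized to ACTB, GAPDH and POLR2A) after 48 h chemical exposure of HepaRG cells, top concentration 100 uM with half-log steps, 0.5% DMSO vehicle, duplicates; fitted bidirectionally against DMSO baseline.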

Read-out in assay [7]: Forkhead box O1 (FOXO1), FOXO1 (gene 2308)
The assay is described as follows: LTEA_HepaRG_FOXO1: Life Technologies and Expression Analysis (LTEA) Assay for Forkhead box O1 (FOXO1) using HepaRG (AID 2283456). Put shortly: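 FOXO1 transcript quantified by qRT-PCR after 48 h chemical exposure (top 100 uM, half-log steps, 0.5% DMSO) of HepaRG cells, housekeeping-normalized (ACTB/GAPDH/POLR2A). Changes fitted in both directions relative to vehicle.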

Read-out in assay [8]: growth arrest and DNA damage 45 (GADD45A), GADD45A (gene 1647)
The assay is described as follows: LTEA_HepaRG_GADD45A: Life Technologies and Expression Analysis (LTEA) Assay for growth arrest and DNA damage 45 (GADD45A) using HepaRG (AID 2283458). Put shortly:
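Transcript induction or loss, quantified by TaqMan qRT-PCR against three housekeeping genes, is the read-out. HepaRG cells received chemicals for 48 h across eight half-log concentrations from 100 uM in 0.5% DMSO; gain and loss fitted relative to DMSO.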

Read-out in assay [9]: ABC Transporter (ABCB1), ABCB1 (gene 5243)
The assay can be described thus: LTEA_HepaRG_ABCB1: Life Technologies and Expression Analysis (LTEA) Assay for ABC Transporter (ABCB1) using HepaRG (AID 2283460). Summed up: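 ABCB1 transcript level measured by TaqMan qRT-PCR against three housekeeping genes after 48 h chemical exposure of differentiated HepaRG cells. Top concentration 100 uM, half-log steps, eight points, 0.5% DMSO vehicle; bidirectional fit relative to DMSO.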

Read-out in assay [10]: ABC Transporter (ABCC3), ABCC3 (gene 8714)
The assay is described as follows: LTEA_HepaRG_ABCC3: Life Technologies and Expression Analysis (LTEA) Assay for ABC Transporter (ABCC3) using HepaRG (AID 2283462). Summed up:
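qRT-PCR read-out of ABCC3 transcript, normalized to three housekeeping genes (ACTB, GAPDH, POLR2A), after 48 h chemical exposure of human HepaRG cells. Eight half-log concentrations, highest 100 uM, in 0.5% DMSO; gain or loss fitted relative to DMSO baseline.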

Read-out in assay [11]: ABC Transporter (ABCB11), ABCB11 (gene 8647)
The assay is described as follows: LTEA_HepaRG_ABCB11: Life Technologies and Expression Analysis (LTEA) Assay for ABC Transporter (ABCB11) using HepaRG (AID 2283463). Summed up:
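ABCB11 transcript levels quantified by TaqMan qRT-PCR against three housekeeping genes after 48 h chemical exposure of HepaRG cultures. Concentrations up to 100 uM in half-log steps, 0.5% DMSO vehicle; both induction and suppression scored.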

Read-out in assay [12]: ABC Transporter (ABCC2), ABCC2 (gene 1244)
The assay is described as follows: LTEA_HepaRG_ABCC2: Life Technologies and Expression Analysis (LTEA) Assay for ABC Transporter (ABCC2) using HepaRG (AID 2283464). Summed up: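 qRT-PCR (TaqMan, Fluidigm array) read-out of ABCC2 mRNA, normalized to three housekeeping genes. Differentiated HepaRG cells were treated 48 h in serum-free induction medium with 8-point half-log series from 100 uM in 0.5% DMSO; curves fitted bidirectionally relative to DMSO.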

Read-out in assay [13]: Broad substrate specificity ATP-binding cassette transporter ABCG2 (Homo sapiens) (UniProt Q9UNQ0)
The assay can be described thus: LTEA_HepaRG_ABCG2: Life Technologies and Expression Analysis (LTEA) Assay for ABC Transporter (ABCG2) using HepaRG (AID 2283465). Put shortly: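 ABCG2 transcript was quantified by TaqMan qRT-PCR against three housekeeping genes in HepaRG cells. Cells were treated in duplicate for 48 h across an 8-point half-log series up to 100 uM, with 0.5% DMSO vehicle. Gain or loss versus DMSO was fit.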

Read-out in assay [14]: ATP-citrate lyase (ACLY), ACLY (gene 47)
The assay is described as follows: LTEA_HepaRG_ACLY: Life Technologies and Expression Analysis (LTEA) Assay for ATP-citrate lyase (ACLY) using HepaRG (AID 2283466). Summed up:
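ACLY mRNA quantified by qRT-PCR on Fluidigm arrays against three housekeeping genes, after 48 h chemical treatment of HepaRG cells (top concentration 100 uM, half-log steps, 0.5% DMSO vehicle). Up- or down-regulation fitted relative to DMSO.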

Read-out in assay [15]: Peroxisomal acyl-coenzyme A oxidase 1 (ACOX1) gene, ACOX1 (gene 51)
The assay is described as follows: LTEA_HepaRG_ACOX1: Life Technologies and Expression Analysis (LTEA) Assay for Peroxisomal acyl-coenzyme A oxidase 1 (ACOX1) gene using HepaRG (AID 2283467). Summed up: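 ACOX1 transcript levels were quantified by TaqMan qRT-PCR against three housekeeping genes after 48 h chemical exposure of differentiated human HepaRG cells. Exposure used eight half-log steps topping at 100 uM, 0.5% DMSO vehicle, in duplicate. Bidirectional curve fits were made relative to DMSO.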

Read-out in assay [16]: Alkaline Phosphatase, Placental (ALPP) gene, ALPP (gene 250)
The assay is described as follows: LTEA_HepaRG_ALPP: Life Technologies and Expression Analysis (LTEA) Assay for Alkaline Phosphatase, Placental (ALPP) gene using HepaRG (AID 2283468).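 As to AC50: differentiated human HepaRG liver cells in serum-free induction medium.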 Summed up:
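qRT-PCR readout of ALPP mRNA (Fluidigm TaqMan), normalized to ACTB/GAPDH/POLR2A, after 48 h chemical exposure of HepaRG cells; 8-point half-log series, top 100 uM, 0.5% DMSO vehicle. Bidirectional curve fit versus DMSO baseline.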

Read-out in assay [17]: Bcl-2 (BAD) gene, BAD (gene 572)
The assay can be described thus: LTEA_HepaRG_BAD: Life Technologies and Expression Analysis (LTEA) Assay for Bcl-2 (BAD) gene using HepaRG (AID 2283469). Put shortly: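 Read-out: qRT-PCR of BAD mRNA, normalized to three housekeeping genes. Human HepaRG cultures got 48 h chemical exposure in 0.5% DMSO, duplicate eight-point half-log series topping at 100 uM. Gain or loss of signal fitted versus DMSO vehicle.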

Read-out in assay [18]: growth arrest and DNA damage 45 (GADD45B), GADD45B (gene 4616)
The assay is described as follows: LTEA_HepaRG_GADD45B: Life Technologies and Expression Analysis (LTEA) Assay for growth arrest and DNA damage 45 (GADD45B) using HepaRG (AID 2283461). Summed up:
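qRT-PCR read-out (Fluidigm TaqMan, housekeeping-normalized) of mRNA change in human HepaRG cells after 48 h chemical exposure; 8-point curve, top 100 uM, half-log steps, 0.5% DMSO vehicle; gain or loss fitted relative to DMSO baseline.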

Chain of Broad substrate specificity ATP-binding cassette transporter ABCG2 (Homo sapiens) (Q9UNQ0 whole entry, looked up): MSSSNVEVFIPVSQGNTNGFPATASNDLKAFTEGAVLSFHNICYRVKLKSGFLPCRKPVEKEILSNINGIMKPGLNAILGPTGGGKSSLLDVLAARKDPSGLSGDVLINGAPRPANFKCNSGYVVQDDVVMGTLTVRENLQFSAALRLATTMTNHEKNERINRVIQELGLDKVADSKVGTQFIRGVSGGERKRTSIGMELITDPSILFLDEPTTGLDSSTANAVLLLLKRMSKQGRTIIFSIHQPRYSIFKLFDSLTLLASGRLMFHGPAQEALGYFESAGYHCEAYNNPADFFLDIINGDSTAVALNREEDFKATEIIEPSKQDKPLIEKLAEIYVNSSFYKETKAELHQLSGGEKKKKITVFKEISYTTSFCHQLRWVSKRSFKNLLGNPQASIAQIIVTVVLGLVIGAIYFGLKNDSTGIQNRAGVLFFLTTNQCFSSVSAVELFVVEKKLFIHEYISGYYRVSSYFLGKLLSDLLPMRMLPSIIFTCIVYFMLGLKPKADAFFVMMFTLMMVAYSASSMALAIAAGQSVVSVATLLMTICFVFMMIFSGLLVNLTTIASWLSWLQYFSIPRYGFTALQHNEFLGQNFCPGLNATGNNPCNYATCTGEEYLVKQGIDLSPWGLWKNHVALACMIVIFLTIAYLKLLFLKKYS

`CN(C)c1ccc(C(=C2C=CC(=[N+](C)C)C=C2)c2ccc(N(C)C)cc2)cc1`: the outcome in assay [1] and in [13] was inactive. Further, the AC50 in assay [2] was 37.1 µM (active); in [3] it was 3.73 µM (active); in assay [4], 4.03 µM (active); in assay [5], 7.18 µM (active); in [6], 29.6 µM (active); in assay [7], 10.1 µM (active). The AC50 in assay [8] is 50 µM (active); in assay [9], 12.9 µM (active); in [10], 85.8 µM (active); in [11] it was 3.65 µM (active); in assay [12], 18.8 µM (active); in assay [14] it was 12.5 µM (active). For the same molecule, the AC50 in assay [15] was 12.9 µM (active); in assay [16] it was 3.9 µM (active).

For the molecule `O=c1ccc2ccccc2o1`, the molecule was classed as inactive in assay [1], in assay [2], in assay [3], in assay [4], in assay [5] and in assay [6]. Moreover, the result in assay [7], in assay [8], in assay [9], in [11], in assay [12] and in assay [13] was inactive. In addition, the call in assay [14], in [15], in assay [16] and in assay [17] was inactive.

Turning to `CCCCCCCC[Si](OCC)(OCC)OCC`, the call in assay [1], in [2], in assay [3], in assay [4], in assay [5] and in assay [6] was inactive. For the same molecule, the outcome in assay [7], in assay [8], in [9], in [10], in assay [11] and in assay [12] was inactive. Further, the molecule was called inactive in assay [13], in assay [14], in assay [16] and in [17].

In the case of `CCCCOC(=O)CC(CC(=O)OCCCC)(OC(C)=O)C(=O)OCCCC`, the molecule was classed as inactive in assay [1], in assay [2], in assay [3], in [4], in [5] and in assay [6]. For the same molecule, the molecule was classed as inactive in assay [7], in assay [8], in [9], in [18], in [11] and in [12]. In addition, the molecule was classed as inactive in assay [13], in assay [14], in [15], in assay [16] and in [17].

Consider `Oc1ccccc1`, for which the molecule was called inactive in [1], in assay [2], in assay [3], in assay [4], in assay [5] and in assay [6]. For the same molecule, the molecule was classed as inactive in assay [7], in [8], in assay [9], in assay [10], in assay [11] and in [12]. Further, the molecule was called inactive in assay [13], in assay [14], in assay [16] and in assay [17].

For `O=C=NCCCCCCN=C=O`, the molecule was classed as inactive in assay [1], in assay [2], in assay [3], in [4], in assay [6] and in assay [7]. For the same molecule, the result in assay [8], in assay [9], in [11], in assay [12], in assay [13] and in assay [14] was inactive. For the same molecule, the result in [15], in [16] and in [17] was inactive. Moreover, in assay [5], the half-maximal activity concentration (AC50) is 80.1 µM (active).

These data come from PubChem BioAssay (EPA / NIEHS).
